According to PubChem BioAssay (NCATS):
Inconclusive results are not listed. Values without a mark were called inactive. The source made the active and inactive calls. Calls follow the shape of the dose curve; as a rule, active = well fitted curve in the direction sought with a large enough effect; inconclusive = small, poorly fitted or top-dose-only effect, or another doubt; inactive = no such curve, though single readings can be large; an effect the other way counts as inactive or inconclusive.

system: Zika virus NS2B-NS3 protease; assay: Primary screen GU AMC qHTS for Zika virus inhibitors (AID 1347154); conditions: Zika NS2B-NS3 unlinked protease, AMC fluorogenic substrate; series mostly up to 54.1 µM; activity change, negative = inhibition: at the top concentration;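 also: 0% = no-inhibitor control and -100% = no-enzyme control; nearly all actives have a fitted effect of over 70% in size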
Summary of the method: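 Fluorogenic AMC-substrate cleavage by noncovalent NS2B-NS3 protease complex (25 nM, pH 8.0 Tris buffer with Tween 20) followed for 15 minutes at room temperature (~20% conversion). Percent inhibition from ex340/em450 signal change, fitted by 4-parameter Hill equation.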

SMILES | Potency | activity change, negative = inhibition [%]
CO[C@H]1CC=C2CCN3CCC4=C(CC(=O)OC4)[C@]23C1 | inactive | 
NC(C(=O)O)c1cc(=O)[nH]o1 (stereo unspecified) |  | 10.1
CC(C)(C)c1cc(C=C(C#N)C#N)cc(C(C)(C)C)c1O | inactive | 
C[N+]1(C)CCN(c2ccccc2)CC1 |  | 2.51
CN1C2CCC1CC(OC(c1ccccc1)c1ccccc1N)C2 (stereo unspecified) |  | 14.7
NCC(CP(=O)(O)O)c1ccc(Cl)cc1 (stereo unspecified) |  | 5.76
CCCN(CCC)[C@@H]1CCc2cccc(O)c2C1 | inactive | 
CC(C)[C@@]1(NC(=O)[C@@H]2C[C@@H]3c4cccc5[nH]cc(c45)C[C@H]3N(C)C2)O[C@@]2(O)[C@@H]3CCCN3C(=O)[C@H](Cc3ccccc3)N2C1=O |  | 1.27
CN1CCC(c2c[nH]c3ccc(O)cc23)CC1 | inactive | 
CP(=O)(O)C1=CCNCC1 |  | 1.02
C[N+](C)(C)CC#CCOC(=O)Nc1cccc(Cl)c1 | inactive | 

system: not listed separately; assay: Confirmatory screen GU Rhodamine qHTS for Zika virus inhibitors qHTS (AID 1347157); conditions: purified enzyme assay, Rhodamine110 substrate fluorescence, 15 min; series mostly up to 114 µM; activity change, negative = inhibition: at the top concentration; also: nearly all actives have a fitted effect of over 70% in size; also: potency is read from the fitted curve at half-maximal effect;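 as to activity change, negative = inhibition: plate controls were no-inhibitor wells for no effect and no-enzyme wells for full effect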
Summary of the method: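 A qHTS format was used, with compound concentrations ranging up to 114 microM. Each compound was preincubated with 25 nM NS2B-NS3 protease, and the substrate was then added at 1.5 microM. Curves were fitted with a 4-parameter Hill model.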

SMILES | Potency | activity change, negative = inhibition [%]
CCCCCOc1cc2c(cc1-c1cc(/C=C/C(=O)O)ccc1O)C(C)(C)CCC2(C)C | 1.75 µM (active) | 
COC(=O)C1(C)CCC(O)C2(C)c3cc(O)c(C(C)C)cc3C(O)C(OC(C)=O)C12 (stereo unspecified) | 24.2 µM (active) | 
COc1c(C(C)C)cc2c(c1O)[C@@]1(C(=O)O)CCCC(C)(C)C1CC2 (stereo partly specified) | 6.85 µM (active) | 
CCN1CC2(COC)C3[C@@H](OC)C4C1C3(C1C[C@]3(O)[C@H](OC(=O)c5ccccc5)C1[C@]4(OC(C)=O)[C@@H](O)[C@@H]3OC)[C@H](OC)C[C@H]2O (stereo partly specified) |  | 1.83
Oc1cc(Cl)c(Cl)cc1Cl |  | -3.65

system: Zika virus NS2B-NS3 protease (unlinked complex); assay: Primary screen GU Rhodamine qHTS for Zika virus inhibitors: Unlinked NS2B-NS3 protease assay (AID 1347159); conditions: Recombinant ZIKV NS2B-NS3 protease, Rhodamine110 substrate fluorescence; series mostly up to 107 µM; activity change, negative = inhibition: at the top concentration; also: nearly all actives have a fitted effect of over 60% in size; also: potency is read from the fitted curve at half-maximal effect; as to activity change, negative = inhibition: % is scaled to controls: 0 for no effect and ±100 for the full control effect
Summary of the method: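 Noncovalent NS2B hydrophilic domain/NS3 protease complex (25 nM final) in 10 mM Tris-HCl pH 8.0, 0.01% Tween 20, preincubated 15 min with compounds (up to 114 microM), then 1.5 microM Rhodamine110 substrate. Fluorescence change over 15 min fitted to 4-parameter Hill.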

SMILES | Potency | activity change, negative = inhibition
CCCCCOc1cc2c(cc1-c1cc(/C=C/C(=O)O)ccc1O)C(C)(C)CCC2(C)C | 2.51 µM (active) | 
CC(C)(C)c1cc(C(C)(C)C)c2c(c1)C(O)(C(F)(F)F)C(=O)O2 (stereo unspecified) | 7.94 µM (active) | 
COC(=O)[C@@]12C(=O)C(C)C(=O)[C@]1(C)C(C)=C[C@H]1[C@]3(C=O)CC[C@H](OC(C)=O)C(C)(C)[C@H]3CC[C@@]12C (stereo partly specified) |  | -4.54% [at 57.1 µM]
Cc1c(Cl)cccc1S(=O)(=O)Nc1nc(CC(=O)N2CCN(C)CC2)cs1 |  | 27.5%
C=C(CO)C(=O)O[C@H]1C/C(C)=C/CC/C(CO)=C/[C@H]2OC(=O)C(=C)[C@H]12 |  | -3.63%
C/C=C(\C)C(=O)OC1C(C)OC(OC2C(C)OC(OC3CCC4(C)C(=CCC5C4CCC4(C)C(C(C)OC6OC(COC7OC(CO)C(O)C(O)C7O)C(O)C(O)C6O)CCC54O)C3)CC2OC)C(O)C1OC (stereo unspecified) |  | 15.8% [at 32.5 µM]
CC(C)[C@@H](CN1CC[C@@](C)(c2cccc(O)c2)[C@@H](C)C1)NC(=O)[C@H]1Cc2ccc(O)cc2CN1 |  | 49.2%
CCc1[nH]c2ccc(OC)cc2c1CCN(C)C |  | 89.7%
CCN1C[C@]2(OC(=O)c3ccccc3NC(C)=O)CC[C@H](OC)[C@@]34[C@@H]2C[C@@H]([C@@H]13)[C@@]1(O)C[C@H](OC)[C@H]2C[C@@H]4[C@]1(O)[C@H]2OC |  | 7.89%
CC(CCc1ccc(O)cc1)O[C@@H]1O[C@H](CO[C@H]2OC[C@](O)(CO)[C@H]2O)[C@@H](O)[C@H](O)[C@H]1O (stereo partly specified) |  | 19% [at 57.1 µM]
Cn1ncnc1COc1nn2c(-c3c(F)cccc3F)nnc2cc1C1CCC1 |  | 4.73%
C=CC(C)(O)CC/C=C(\C)C(=O)O[C@H]1[C@H](O)[C@@H](CO)O[C@@H](OC(=O)[C@]23CCC(C)(C)CC2C2=CCC4[C@@]5(C)CC[C@H](O[C@@H]6O[C@H](CO[C@@H]7OC[C@H](O)[C@H](O)[C@H]7O[C@@H]7OC[C@@H](O)[C@H](O)[C@H]7O)[C@@H](O)[C@H](O)[C@H]6O)C(C)(C)C5CC[C@@]4(C)[C@]2(C)CC3)[C@@H]1OC1OC(C)C(O[C@@H]2OC[C@@H](O)[C@H](O[C@@H]3OC[C@@H](O)[C@H](O)[C@H]3O)[C@H]2O)C(O)C1O (stereo partly specified) |  | 50.7% [at 19.1 µM]
C[C@H]1O[C@@H](O[C@H]2C[C@@H](O)[C@]3(CO)C4C(CC[C@]3(O)C2)[C@@]2(O)CC[C@H](C3=CC(=O)OC3)[C@@]2(C)C[C@H]4O)[C@@H](O)[C@@H](O)[C@H]1O (stereo partly specified) |  | -4.77% [at 32.5 µM]
CN1CCC[C@@H]1Cc1c[nH]c2ccc(Nc3ncccc3[N+](=O)[O-])cc12 |  | 24.5%
CC(N)Cc1c[nH]c2ccccc12 (stereo unspecified) |  | 9.23%
COC(=O)C1(C)CCC(=O)C2(C)c3c(O)cc(C(C)C)cc3C(O)C(OC(C)=O)C12 (stereo unspecified) |  | 4.82% [at 57.1 µM]
N#C[C@@H](O[C@@H]1O[C@H](CO[C@@H]2O[C@H](CO)[C@@H](O)[C@H](O)[C@H]2O)[C@@H](O)[C@H](O)[C@H]1O)c1ccccc1 |  | 0.396% [at 57.1 µM]
CCCCCCn1c(=O)c(C(=O)Nc2ccc(C(=O)OCCC)cc2)c(O)c2ccccc21 |  | -4.23% [at 19.1 µM]
CN1CCCC1CCOC(c1cc2nccc(C(=O)O)c2[nH]1)c1ccccc1Cl (stereo unspecified) |  | 0%
COC(=O)C1(C)CCC(O)C2(C)c3c(O)cc(C(C)C)cc3C(O)C(OC(C)=O)C12 (stereo unspecified) |  | 11.8% [at 57.1 µM]
